Screening results as filed in PubChem.
PfM18AAP inh: blocks P. falciparum M18 aspartyl aminopeptidase | recombinant PfM18AAP, H-Glu-NHMec fluorogenic cleavage | inhibition, % at 7.35 µM | 290,000 compounds, 1.2% hits | AID 1822;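 active = inhibition above the campaign mean inhibition over all tested compounds plus 3 SD, cut at about 28% in these data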;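 note: 0% = plate median of test compound wells and 100% = 2 mM ZnCl2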
IDE act: activators of human insulin-degrading enzyme in cells. AID 493087. 340,000 compounds, 0.073% hits. activation, % at 5.96 µM. P14735. HEK cells, FAbeta-B cleavage, fluorescence polarization; 0% vehicle, 100% cell-free pure enzyme wells;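 active = activation above the mean of all tested compounds plus 3 SD, set per screening campaign, cut at about 17% in these data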
Target sequence (P14735 whole entry, looked up): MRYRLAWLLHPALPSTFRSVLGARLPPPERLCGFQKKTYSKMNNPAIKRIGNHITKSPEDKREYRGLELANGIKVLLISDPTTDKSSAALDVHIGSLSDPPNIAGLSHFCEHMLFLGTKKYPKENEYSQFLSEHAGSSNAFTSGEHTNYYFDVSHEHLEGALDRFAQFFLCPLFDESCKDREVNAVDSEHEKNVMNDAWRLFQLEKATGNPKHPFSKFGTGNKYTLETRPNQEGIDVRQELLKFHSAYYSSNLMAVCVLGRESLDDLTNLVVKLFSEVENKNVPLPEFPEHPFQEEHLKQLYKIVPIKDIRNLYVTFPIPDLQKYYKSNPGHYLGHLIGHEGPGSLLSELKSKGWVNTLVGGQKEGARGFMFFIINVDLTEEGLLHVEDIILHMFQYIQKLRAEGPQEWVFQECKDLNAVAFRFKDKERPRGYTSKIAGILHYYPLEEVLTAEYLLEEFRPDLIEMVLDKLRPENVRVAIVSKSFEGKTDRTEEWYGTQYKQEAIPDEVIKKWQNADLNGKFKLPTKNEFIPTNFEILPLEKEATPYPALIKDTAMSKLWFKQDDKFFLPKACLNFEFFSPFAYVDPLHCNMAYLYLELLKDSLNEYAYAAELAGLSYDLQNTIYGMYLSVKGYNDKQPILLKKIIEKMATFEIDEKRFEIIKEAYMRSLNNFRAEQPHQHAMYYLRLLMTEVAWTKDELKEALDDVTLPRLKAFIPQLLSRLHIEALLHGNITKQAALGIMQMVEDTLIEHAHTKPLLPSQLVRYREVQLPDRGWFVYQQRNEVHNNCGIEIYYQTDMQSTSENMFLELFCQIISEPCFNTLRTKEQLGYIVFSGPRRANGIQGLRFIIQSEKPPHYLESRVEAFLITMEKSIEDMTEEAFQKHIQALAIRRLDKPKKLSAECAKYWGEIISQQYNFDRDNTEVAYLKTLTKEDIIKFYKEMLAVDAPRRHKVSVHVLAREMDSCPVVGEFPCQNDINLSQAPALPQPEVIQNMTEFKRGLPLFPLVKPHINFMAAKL
CaV13 FRET inh: Primary screen for inhibitors of IQ motif and Ca2+-dependent inactivation inhibitor domain binding in CACNA1D, Förster resonance energy transfer in living cells, …; HEK cells, CFP/YFP FRET ICDI-IQ, plate reader, 10 min; percent FRET-ratio fall versus neutral wells; inhibition, % at 12.3 µM; 340,000 compounds, 0.098% hits; AID 743397;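 active = mean replicate inhibition of at least 30% and at least 1% of replicates passing that level; inconclusive = only one of the two criteria is met; inactive = neither criterion is met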;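 note: 0% = median of the neutral control wells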
ALR H2O2 inh: inhibitors of human sulfhydryl oxidase ALR; P55789; purified ALR, DTT oxidation, H2O2 HRP-luminol luminescence; inhibition, % (test concentration not listed); 290,000 compounds, 3.8% hits;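 active = mean replicate inhibition above about 79%, with every replicate also reaching it, limit read from the data; inconclusive = only one of the two criteria met; inactive = mean below limit and not every replicate reaching it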
PolyA inhibitor: yeast polyadenylation inhibition; 300,000 compounds, 0.02% hits; AID 1875; S. cerevisiae SKY197-pL101 polyadenylation reporter, beta-gal luminescence; efflux-impaired pdr1/pdr3 knockout yeast; score 100 = 6 SD above DMSO; activity score, % at 12 µM;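 active = lowest replicate activity score at least 50, where 100 means six control SD above control mean; inconclusive = lowest score under 50 but half or more replicates reach 50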;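 note: yeast exposed to compound for 9 h at 30 °C; higher score means more reporter readthrough which indicates perturbed polyadenylation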
IDE cell inh: cellular human IDE inhibition | P14735 | HEK cells, FAbetaB cleavage, fluorescence polarization | inhibition, % at 5.59 µM | 320,000 compounds, 0.41% hits;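 active = percent inhibition above the average of all tested compounds plus 3 SD, set per screening campaign, cut at about 16% in these data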;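 note: IDE supplied by intact live HEK cells; FP after avidin binding of uncleaved biotin substrate so inhibition keeps polarization high; 0% = DMSO wells and 100% = 60 µM reference IDE inhibitor Ii1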
* = called active by the depositor; ? = inconclusive; nt = not tested or not shown. Sampled rows, rich in hits. Any-hit rate of the full collection: about 4.1%.

SMILES | PfM18AAP inh | IDE act | CaV13 FRET inh | ALR H2O2 inh | PolyA inhibitor | IDE cell inh
Nc1nc2ccc(C(=O)Nc3ccccc3)cc2s1 | 1 | 2 | -5 | 98* | 6 | -3
CC1CCN(C(=S)c2ccc(N(C)C)cc2)CC1 | 4 | 2 | -5 | 99* | 4 | 0
Cc1cc(C)n(CCNc2nc3nonc3nc2N2CCCCC2)n1 | -4 | 1 | -6 | -6 | -4 | 6
O=C(NNC(=O)C1CCN(S(=O)(=O)c2c(Cl)cccc2Cl)CC1)c1ccccc1O | nt | 8 | -2 | 2 | 0 | -6
COC(=O)Nc1ccc2c(c1)Nc1ccccc1CC2 | 10 | 0 | -4 | 98* | 4 | 0
CCCCc1ccc(C2C(C#N)=C(N)SC(N)=C2C#N)s1 | 5 | nt | nt | 98* | nt | 15
C(/CCc1ccccc1)=N\Nc1nc2ccccc2[nH]1 | 25 | -3 | -5 | 98* | -4 | 3
CCCC(=O)N(CCN1CCOCC1)c1nc2cc(C)c(C)cc2s1 | 6 | 5 | -11 | 95* | 0 | -8
COCCn1c(SCC(=O)c2ccccc2)nc2c(c1=O)SCC2 | -3 | 2 | -2 | 94* | -8 | 4
CCCCNC(=O)CC1N=C2c3ccccc3N=C(SCC(=O)Nc3ccc(OC)cc3)N2C1=O (stereo unspecified) | 8 | 2 | -4 | 96* | -4 | 2
Cc1ccc(-c2nc(CSCC(=O)N3CCCC3)c(C)o2)cc1 | -11 | -4 | -4 | 99* | -18 | 5
N#CC1=C(N)SC(N)=C(C#N)C1CCC1CCCCC1 | 32* | nt | nt | 13 | -4 | 2
O=C1C(=O)N(c2nccs2)C(c2ccccc2F)/C1=C(\O)c1ccc2c(c1)OCCO2 (stereo unspecified) | 3 | 5 | -7 | 98* | 5 | 3
O=C(NC(=S)Nc1ncccn1)c1ccccc1Cl | -1 | 3 | -5 | 11 | 12 | 4
CCCNC(=O)C1(C)CCCN(Cc2ccsc2)C1 (stereo unspecified) | nt | nt | -4 | nt | nt | nt
O=[N+]([O-])c1ccccc1N=Nc1ccc(O)cc1 | nt | -3 | -4 | 80* | -28 | -1
CC(C)c1ccc(C2c3[nH]c4ccccc4c3C[C@H]3C(=O)N(c4ccccc4C(=O)N4CCC[C@@H]4C(=O)O)C(=O)N23)cc1 (stereo partly specified) | 1 | 0 | nt | 98* | -14 | 5
CCC(=O)Nc1nc2ccc(NC(C)=O)cc2s1 | -19 | -1 | -8 | -23 | 6 | 4
Cc1ccc(C(=O)CSc2ncn[nH]2)cc1 | 22 | 6 | -6 | 55 | 9 | 6
CN(C)c1ccc(/C=N/c2cc(-c3ccccc3)nn2-c2ccccc2)cc1 | 1 | 2 | -4 | nt | -21 | -1
O=C(NCc1ccco1)c1cc2ccc(O)cc2oc1=O | 28* | 4 | nt | 10 | -17 | -1
O=C(NCC1CCCO1)c1cccc(S(=O)(=O)Nc2ccc(SC(F)F)cc2)c1 (stereo unspecified) | nt | 4 | -2 | 98* | nt | -4
CCC1CCCCN1C(=O)CSc1nc(N)c(NC(=O)c2ccco2)c(=O)[nH]1 (stereo unspecified) | 9 | -10 | -3 | 85* | 2 | -1
O=C(CCCn1c(=S)[nH]c2ccc(Br)cc2c1=O)NCc1ccccn1 | 21 | 6 | -9 | -2 | 2 | 5
O=C(Nc1ccc(C(=O)N2CCOCC2)cc1)C1CCCC1 | nt | 4 | -5 | nt | nt | nt
SMILES | PfM18AAP inh | IDE act | CaV13 FRET inh | ALR H2O2 inh | PolyA inhibitor | IDE cell inh
COc1ccccc1OCCn1c(C)c(C=O)c2ccccc21 | 1 | 3 | -5 | -5 | -10 | 2
CCOCC(=O)Nc1nc2ccc(C)cc2s1 | 5 | -7 | nt | 97* | -11 | 7
COc1ccccc1C(=O)N1CCN(C(=O)[C@@H](Cc2ccccc2)NC(=O)[C@H]2O[C@@H](n3ccc(N)nc3=O)[C@H](O)[C@@H]2O)CC1 | nt | nt | -3 | nt | nt | nt
CCNC(=S)NNC(=O)c1nn(C)c(C)c1Cl | 19 | 4 | 0 | 11 | -8 | 0
Cc1oc(-c2cccc(Cl)c2)nc1CN1CCC(C(=O)NC2CC2)CC1 | -5 | 3 | -7 | -2 | -2 | 4
CC(Oc1ccc(Br)cc1Cl)C(=O)Nc1ccncc1 (stereo unspecified) | 1 | 3 | -19 | 4 | -2 | 4
CCOC(=O)Cc1nc2cc(Cl)ccc2o1 | 12 | -1 | -5 | -12 | -3 | 0
COC(=O)c1ccc(NC(=O)C2CCN(C(=O)Nc3ccccc3)CC2)cc1 | nt | 0 | -3 | -1 | nt | 0
COC(=O)C1=C(C)N(C)C(=NCc2ccc(OC)cc2)NC1c1ccc(C(F)(F)F)cc1 (stereo unspecified) | nt | nt | -11 | nt | nt | nt
CN1CCN(S(=O)(=O)c2ccc(Cl)s2)CC1 | -4 | -3 | -3 | nt | 8 | 5
COCCNC(=O)c1c(N)[nH]c(C(=O)c2ccc(Br)cc2)c1-c1ccc(Br)cc1 | nt | nt | -16 | nt | nt | nt
O=C(CC(Nc1ccccc1Cl)C(=O)O)c1ccccc1 (stereo unspecified) | -68 | 4 | -2 | 98* | 3 | -3
NC(=O)c1cc([N+](=O)[O-])ccc1NCc1cccnc1 | 0 | -1 | 42* | -22 | 1 | -1
Nc1ccc(-c2nc3cc(N)ccc3s2)cc1 | 1 | 4 | -2 | 99* | nt | 1
Cn1c(-c2ccc(Cl)cc2)cnc1NCc1cc2c(cc1[N+](=O)[O-])OCO2 | 14 | -1 | -2 | 26 | 6 | -3
CC(=O)Nc1ccc(Nc2nc(-c3ccccc3)nc3ccccc23)cc1 | -4 | -6 | 3 | 99* | 5 | -1
CCCc1c(-c2ccc(OC)cc2)ncn1CCc1ccccc1OC | nt | nt | -9 | nt | nt | nt
O=c1c2c([N+](=O)[O-])cc([N+](=O)[O-])cc2sn1-c1ccc(Br)cc1 | 25 | -53 | nt | -7 | nt | 96*
COc1ccc(/C=N/Nc2cc(C)nc3c(C)cccc23)cc1 | 12 | -3 | -11 | 5 | 0 | 5
Cc1ccc(-c2noc(CCC(=O)NCc3ccc4c(c3)OCO4)n2)cc1 | 2 | -1 | -1 | nt | nt | 7
COc1ccc(SC[C@H](C)CN2CC[C@H](C(C)(C)C)CCC2=O)cc1 | nt | 0 | -7 | 99* | nt | 0
CCCCN(C(=O)c1cccc(S(=O)(=O)N2CC(C)OC(C)C2)c1)c1c(N)n(CCCC)c(=O)[nH]c1=O (stereo unspecified) | -16 | 4 | -7 | 3 | 3 | -3
CCCN(C(=O)c1cccc(-n2cccc2)c1)c1c(N)n(Cc2ccccc2)c(=O)[nH]c1=O | nt | -1 | -6 | -13 | -13 | 1
O=C(c1cc2ccccc2o1)N1CCN=C1SCc1cccnc1 | 8 | -3 | -5 | 99* | 1 | 10
